Inconclusive results are not listed. Where a call stands in place of a potency, no number is given. Activity calls are given as the source filed them. The call rests on the fitted dose curve; in most records, active means well fitted cell-killing curve with a large enough effect; inconclusive means small, poorly fitted or top-dose-only effect, or effect the other way; inactive means no such curve, though single readings can be large or run the other way.
Potency means the concentration at half of the fitted maximal effect.

The assay in a line: Quantitative High-Throughput drug screen in 47 multiple myeloma cell lines against the NCATS MIPE library collection: KMS28BM_JCRB cell viability assay (AID 1919874). Further: nearly all actives have a fitted effect of over 35% in size. The conditions noted are these: CellTiter-Glo ATP, 48 h; series mostly up to 45.8 µM. An excerpt: PI: Beverly A. Mock Ph.D.
Laboratory of Cancer Biology and Genetics,
Center for Cancer Research, National Cancer Institute,
National Institute of Health, Bethesda, Maryland
Drug resistance and disease progression are common in multiple myeloma (MM) patients, underscoring the need for new therapeutic combinations. […] We hypothesized that effective combinations would reduce MYC expression and enhance p16 activity. […] These preclinical data identify potentially useful drug combinations for evaluation in drug-resistant MM and reveal potential mechanisms of combined drug sensitivity.
Described herein is the primary MIPE qHTS used to cherrypick compounds. Validated compounds were then further tested for potential synergistic activiy.
[1] Peat TJ, Gaikwad SM, Dubois W, Gyabaah-Kessie N, Zhang S, Gorjifard S, Phyo Z, Andres M, Hughitt VK, Simpson RM, Miller MA, Girvin AT, Taylor A, Williams D, D'Antonio N, Zhang Y, Rajagopalan A, Flietner E, Wilson K, Zhang X, Shinn P, Klumpp-Thomas C, McKnight C, Itkin Z, Chen L, Kazandijian D, Zhang J, Michalowski AM, Simmons JK, Keats J, Thomas CJ, Mock BA. Drug combinations identified by high-throughput screening promote cell cycle transition and upregulate Smad pathways in myeloma. Cancer Lett. 2023 Aug 1;568:216284. doi: 10.1016/j.canlet.2023.216284. Epub 2023 Jun 24. PMID: 37356470; PMCID: PMC10408729.
SEQUENCE No. (e.g., 1, 2, 3, etc.); […] (e.g., Cells, Incubation, Reagent, etc.); VALUE and DESCRIPTION.
1; Cells; 5 uL; white, solid bottom 1536-well Greiner assay plate.
2; Compounds; 23 nL; Kalypsis pin tool (Wako USA) equipped with a 1536-well pin head to transfer to the assay plates.
3; Incubation; 48 hours; 37C incubation.
4; Reagent;5uL; CellTiter Glo (Promega).
5; Detector; 425V; Luminescence; Viewlux PerkinElmer.
NOTES (numbers refer to Sequence numbers above)
1. The cell-based screening methods employed in this study were like those previously published. Briefly, the corresponding myeloma cell lines were screened in 1,536-well plates with 500 cells, 5-uL per well for inhibition of cell viability (assessed by measuring ATP levels with CellTiterGlo).
2. NCATS MIPE 4.0 library of approved and investigational drugs were added using the Kalypsis pin tool. Wells treated with DMSO only for 100% viability and media only for 0% viability were used as controls.
3. The assay plates were covered and incubated for 48 hours in a 37C, 5% CO2 incubator with controlled humidity.
4. After 48 hours, CellTilter-GloTM luminescent substrate mix (Promega) reagent was added to the assay plate and plates we incubated for 5 min at room temperature.
5. Signal was measured as median relative luminescence units on a ViewLux (PerkinElmer) multiplate reader.
[1] Heske CM, Davis MI, Baumgart JT, Wilson K, Gormally MV, Chen L, Zhang X, Ceribelli M, Duveau DY, Guha R, Ferrer M, Arnaldez FI, Ji J, Tran HL, Zhang Y, Mendoza A, Helman LJ, Thomas CJ. Matrix Screen Identifies Synergistic Combination of PARP Inhibitors and Nicotinamide Phosphoribosyltransferase (NAMPT) Inhibitors in Ewing Sarcoma. Clin Cancer Res. 2017 Dec 1;23(23):7301-7311. doi: 10.1158/1078-0432.CCR-17-1121. Epub 2017 Sep 12. PMID: 28899971; PMCID: PMC6636827.
On the technique in general: Cellular ATP, detected with luciferase, serves as a proxy for viable cell number.
For `CC(=O)NCC(=O)N1[C@H]2CC[C@H]1c1cc(Nc3ncc(C(F)(F)F)c(NC4CCC4)n3)ccc12`, the Potency is 3.32 µM (active).

For `C=C1C(=O)O[C@H]2[C@@H]1CCC(C)=CCC[C@@]1(C)O[C@@H]21`, the Potency is 7.43 µM (active).

Take `C=CC[C@@H]1C=C(C)C[C@H](C)C[C@H](OC)[C@H]2O[C@@](O)(C(=O)C(=O)N3CCCC[C@H]3C(=O)O[C@H](C(C)=C[C@@H]3CC[C@H](O)[C@H](OC)C3)[C@@H](C)[C@@H](O)CC1=O)[C@@H](C)C[C@@H]2OC`: the Potency is 0.833 µM (active).

On to `CC(=O)O[C@H]1C[C@@H]2CC[C@H]3[C@H]4C[C@H]([N+]5(C)CCCCC5)[C@@H](OC(C)=O)[C@@]4(C)CC[C@@H]3[C@@]2(C)C[C@H]1[N+]1(C)CCCCC1`, for which the Potency entry was “inactive”.

On to `CC[C@H](CC[C@@H](C)[C@H]1CC[C@H]2[C@@H]3CC=C4C[C@@H](O)CC[C@]4(C)[C@@H]3CC[C@]12C)C(C)C`, for which the Potency result was “inactive”.

For the molecule `CCOc1cc2c(c(F)c1OCC)C(=N)N(CC(=O)c1cc(N3CCOCC3)c(OC)c(C(C)(C)C)c1)C2`, the Potency was 8.33 µM (active).

`COc1ccc([C@@H]2CNC(=O)C2)cc1OC1CCCC1`: the Potency result was “inactive”.

With `CCc1c(O)cc(O)c(C(=O)c2ccc(OCCN3CCOCC3)c(OC)c2)c1CC(=O)N(CCOC)CCOC`, the Potency is 1.32 µM (active).

With `CC(C)c1cnn2c(NCc3ccccc3)cc(NCCCCCCN)nc12`, the Potency is 20.9 µM (active).

With `CS[C@H]1SC[C@@H]2C(=O)N(C)[C@H](C(C)C)C(=O)OC[C@H](NC(=O)c3cnc4ccccc4n3)C(=O)N[C@H](C)C(=O)N(C)[C@@H]1C(=O)N(C)[C@H](C(C)C)C(=O)OC[C@H](NC(=O)c1cnc3ccccc3n1)C(=O)N[C@H](C)C(=O)N2C`, the Potency was 0.0017 µM (active).

Consider `CCN(CC)Cc1ccc2cc(COC(=O)Nc3ccc(C(=O)NO)cc3)ccc2c1`, for which the Potency is 0.418 µM (active).

Regarding `NC(=O)c1cccc(-c2cccc(OC(=O)NC3CCCCC3)c2)c1`, the Potency result is “inactive”.

Take `CC(=O)OCC(=O)[C@@]1(O)CC[C@H]2[C@@H]3CCC4=CC(=O)CC[C@]4(C)[C@@H]3C(=O)C[C@@]21C`: the Potency entry is “inactive”.

Regarding `C[N+](C)([O-])CCNc1ccc(NCC[N+](C)(C)[O-])c2c1C(=O)c1c(O)ccc(O)c1C2=O`, the Potency entry is “inactive”.

Regarding `C=Cc1c(C)c2cc3nc(cc4[nH]c(cc5nc(cc1[nH]2)C(C)=C5CCC(=O)O)c(CCC(=O)OC)c4C)[C@@]1(C)C3=CC=C(C(=O)OC)[C@H]1C(=O)OC`, the Potency was 0.418 µM (active).

Consider `O=C(Nc1cc2cc[nH]c2cn1)c1ccccc1`, for which the Potency is 5.26 µM (active).

As for `CCCCCCCCc1ccc(CCC(N)(CO)CO)cc1`, the Potency is 7.43 µM (active).

For the molecule `COc1cc(OC)c(C=CS(=O)(=O)Cc2ccc(OC)c(NCC(=O)O)c2)c(OC)c1`, the Potency is 0.132 µM (active).

As to `C=C(C)[C@@H]1CC[C@]2(C(=O)O)CC[C@]3(C)[C@H](CC[C@@H]4[C@@]5(C)CC[C@H](O)C(C)(C)[C@@H]5CC[C@]43C)[C@@H]12`, the Potency entry is “inactive”.

Turning to `Cn1cc(C[C@@H](N)C(=O)O)c2ccccc21`, the Potency result is “inactive”.

Take `C[C@H](NC(=O)[C@@H](O)c1cc(F)cc(F)c1)C(=O)N[C@@H]1C(=O)N(C)c2ccccc2-c2ccccc21`: the Potency result is “inactive”.

Turning to `c1cncc(CN2CCC(n3ncc4c(N5CCOCC5)nc(-c5ccc6[nH]ccc6c5)nc43)CC2)c1`, the Potency was 11.8 µM (active).

With `COc1ccc2c(c1OC)C(=O)OC2[C@H]1c2c(cc3c(c2OC)OCO3)CCN1C` (stereo not given in full), the Potency is 0.0209 µM (active).

As to `C=CC(=O)Nc1cc(NC(=O)c2ccc(C)c(NC(=O)c3ccno3)c2)cc(C(F)(F)F)c1`, the Potency is 20.9 µM (active).

With `C[C@H]1O[C@H](O[C@H]2[C@H](O)[C@@H](O)[C@@H](O[C@H]3[C@H](O)[C@@H](O)C(O)O[C@H]3CO)O[C@H]2CO)[C@H](O)[C@@H](O)[C@H]1N[C@H]1C=C(CO)[C@@H](O)[C@H](O)[C@@H]1O` (stereo not given in full), the Potency entry was “inactive”.

Consider `Cc1cn([C@@H]2O[C@H](CO)[C@@H](O)[C@H]2F)c(=O)[nH]c1=O`, for which the Potency result is “inactive”.

As for `C[C@H]1COc2c(N3CCN(C)CC3)c(F)cc3c(=O)c(C(=O)O)cn1c23`, the Potency result is “inactive”.

In the case of `C=C1C[C@@]2(O)O[C@@]3(C[C@H]2C(C)C)[C@H](C)CC[C@H]13`, the Potency result was “inactive”.

Take `c1cc(N[C@@H]2CCNC2)nc(-c2cnc3ccc(-c4cn[nH]c4)cn23)c1`: the Potency is 23.5 µM (active).

`CN[C@H](CC(C)C)C(=O)N[C@H]1C(=O)N[C@@H](CC(N)=O)C(=O)N[C@@H]2C(=O)N[C@H]3C(=O)N[C@H](C(=O)N[C@H](C(=O)O)c4cc(O)cc(O)c4-c4cc3ccc4O)[C@H](O)c3ccc(c(Cl)c3)Oc3cc2cc(c3O[C@@H]2O[C@H](CO)[C@@H](O)[C@H](O)[C@@H]2O[C@H]2C[C@](C)(N)[C@H](O)[C@H](C)O2)Oc2ccc(cc2Cl)[C@H]1O`: the Potency result is “inactive”.

Regarding `NC1=N[C@H]2[C@H](CS[C@H]2CCCCC(=O)O)N1`, the Potency result is “inactive”.

Regarding `CC(C)Oc1ccc(C(=O)N[C@H](CNC(=O)CN(C)C)Cc2ccc(-c3cn4cccc([C@H](C)O)c4n3)cc2)cc1Cl`, the Potency was 1.66 µM (active).

As to `Nc1cccc2c1C(=O)N(C1CCC(=O)NC1=O)C2=O` (stereo not given), the Potency result was “inactive”.

Consider `CC1(C)[C@H](O[C@H]2O[C@H](C(=O)O)[C@@H](O)[C@H](O)[C@H]2O[C@@H]2O[C@H](C(=O)O)[C@@H](O)[C@H](O)[C@H]2O)CC[C@@]2(C)[C@H]1CC[C@]1(C)[C@H]2C(=O)C=C2[C@H]3C[C@@](C)(C(=O)O)CC[C@]3(C)CC[C@]21C`, for which the Potency entry was “inactive”.

`Cc1ncc(-c2ccnc(Nc3ccc(S(C)(=O)=O)cc3)n2)n1C(C)C`: the Potency was 4.69 µM (active).

Turning to `Nc1nc2c(c(=O)[nH]1)N(C=O)[C@H](CNc1ccc(C(=O)N[C@@H](CCC(=O)O)C(=O)O)cc1)CN2`, the Potency result is “inactive”.

Consider `Nc1ccn(C2CO[C@H](CO)O2)c(=O)n1` (stereo not given in full), for which the Potency result is “inactive”.

As for `C[C@]12CC[C@@H]3c4ccc(O)cc4CC[C@H]3[C@H]1CC[C@H]2O`, the Potency was 23.5 µM (active).

Consider `CN(C)CCN1C(=O)c2cccc3cc(N)cc(c23)C1=O`, for which the Potency was 16.6 µM (active).

Turning to `CC(=O)N[C@@H]1[C@H](O[C@@H]2c3ccc(c(Cl)c3)Oc3cc4cc(c3O[C@H]3O[C@H](CO)[C@@H](O)[C@H](O)[C@H]3NC(=O)CCCCCCCC(C)C)Oc3ccc(cc3Cl)C[C@H]3NC(=O)[C@H](N)c5ccc(O)c(c5)Oc5cc(O)cc(c5)[C@H](NC3=O)C(=O)N[C@H]4C(=O)N[C@H]3C(=O)N[C@@H]2C(=O)N[C@@H](C(=O)O)c2cc(O)cc(O[C@H]4O[C@H](CO)[C@@H](O)[C@H](O)[C@H]4O)c2-c2cc3ccc2O)O[C@H](CO)[C@@H](O)[C@@H]1O`, the Potency entry was “inactive”.

The values above are taken from PubChem BioAssay (NCATS).
